To fix the notation:
T1: UNK ZnF1-3 (human, UniProt Q9C0B0 31-174)
T1 sequence: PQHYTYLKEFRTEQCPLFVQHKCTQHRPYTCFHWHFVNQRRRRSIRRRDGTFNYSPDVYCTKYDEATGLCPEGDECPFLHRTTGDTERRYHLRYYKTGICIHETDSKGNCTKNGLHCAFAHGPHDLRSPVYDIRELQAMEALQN

B1: chr1:225611761:225611762:-_ENSG00000143815_ENST00000272163|hu_mus|hu_hu_hu_mus_True|8_98 (ssRNA)
RNA: GGGAGUUCUACAGUCCGACGAUCCCAGGCCAUCGGCCUCUUACCACUUCACCCUCAACAAACUUCCUACUUGGCAUUUUCUAAAAUUAGUCUGGCCGCGCUCCGGCGGGAACUCCAGCCACUCCAGGGAGAAUAGUAGCAGCCCAACAGAGGAUUGAGCAUCA
B2: 35472726_35489589_359_3pUTR_ENSMUSG00000029840_ENSMUST00000031866|mouse|control|control (ssRNA)
RNA: GGGAGUUCUACAGUCCGACGAUCCUGUCCACAAUCUGCAGCAUAAUGAAGAGGCUUCCUUCCACCCUCUAGUGUCCGGUUGACAUCUUCUCCCUUAGCCACAUAGUCCUUCACCUCAUCCAAGUCUCCGUUUUUCAGGGCCCACAACAGAGGAUUGAGCAUCA
B3: chr17:47010600:47010601:-_ENSG00000159210_ENST00000290330|hu_hu|FALSE|FALSE (ssRNA)
RNA: GGGAGUUCUACAGUCCGACGAUCACUGACAGUCACGUAGCCAUUCUCUGCCAGCUGCAGCACCACGGUGUGAUCCAUAUUGAGCUCAGCUGGAACAGACUGAAUGAGGUAAGUGCCGCCCACAGGGAUGAUGCCGAAGCCAGUCAACAGAGGAUUGAGCAUCA
B4: chr2:217001844:217001845:+_ENSG00000079246_ENST00000392132|hu_hu|FALSE|FALSE (ssRNA)
RNA: GGGAGUUCUACAGUCCGACGAUCGCCGACUUGAGGAUUAGCUCUUUUGUCAUAAGCAUAUCGAACUAUGGCCACCAUGUCUAAGUCAUCCAAAGCAUGAAUCAGGGAGGAAAGUGCAACUGCAGCUGCCUCAUCAUCUCUUGCCAACAGAGGAUUGAGCAUCA
B5: chr21:40768814:40768815:+_ENSG00000182093_ENST00000333781|hu_mus|motif|central (ssRNA)
RNA: GGGAGUUCUACAGUCCGACGAUCCUGGCCUUCCCCUCAGCUGAAAGGGUGGAGAACGAUAGCCACAACUUUGUUACAGACGGAAAUCCAACAGGUGAUUCCAAUUCCACCUGCUACUCGAGUAGGAAAGGCUACCAGGCGGUCCAACAGAGGAUUGAGCAUCA
B6: 96412582_96412966_892_CDS_ENSG00000111144_ENST00000228740|human|control|control (ssRNA)
RNA: GGGAGUUCUACAGUCCGACGAUCGCCACCAUAAGGGAAGGAUGGUGGCAGGACCAAUAGGUCAUACUGUCCCCAUACAUACGGUCCUCCCAGAUCUUCUGCUAUUUUAAGCAUAGAUUCAGUCUCAGAAAACUCAUAAGCAGACAACAGAGGAUUGAGCAUCA
B7: 32585910_32588873_1288_CDS_ENSMUSG00000024381_ENSMUST00000025239|mouse|control|control (ssRNA)
RNA: GGGAGUUCUACAGUCCGACGAUCUGAGAAAGGCCCAGGGGCCUCAAACUGGGAGGGGGUGGUCACGCUGAUCUCAGGGACAAAUGCGUCAUCAAAAAGGCUGAGAAUCUGCUCCUGCUUCAUCUCCUUGGAUGGGGUGUGUUUCAACAGAGGAUUGAGCAUCA
B8: chrX:117107323:117107324:-_ENSG00000003096_ENST00000371878|hu_mus|motif|central (ssRNA)
RNA: GGGAGUUCUACAGUCCGACGAUCUUUGAGCUGCAACAGUACAAAUGGGAUAUAAACCUCAGCAUAGCCUUAGGCCACAGCGGAUAGAGAUCAGUGACUAAAUUCAGCAGCCCGCUUUCCUCCUGUGAAAGCUCUGGCCACACACAACAGAGGAUUGAGCAUCA
B9: chr16:18799448:18799449:-_ENSG00000134419_ENST00000563390|perfect_dup|FALSE|FALSE (ssRNA)
RNA: GGGAGUUCUACAGUCCGACGAUCCCUUCCUGUGAGGUUCACAACAAUCUUCCCAGCUCUGUGAUCAUCAAUGAUCUCAAAUUCACCAAUGUAUCCGUGCUUCAUCAUCACGGUUAAGAACCGAACGAUGACUUUAGAACAUGGCAACAGAGGAUUGAGCAUCA
B10: 99623494_99624154_931_CDS_ENSMUSG00000067567_ENSMUST00000087916|mouse|control|control (ssRNA)
RNA: GGGAGUUCUACAGUCCGACGAUCCUGAAUGGGCACAUUGACACUGUAGUACCGUCCUUUCCCCAGGCCAACAUCAGACAUGUCACCUGUUCCUGGGAAAAAUCCUGGGGAGAACUUGUGCAGGGACACAGUCAUAACCUUCGACAACAGAGGAUUGAGCAUCA
B11: chr1:172123744:172123745:-_ENSMUSG00000026667_ENSMUST00000150821|mus_hu|motif|central (ssRNA)
RNA: GGGAGUUCUACAGUCCGACGAUCAAACGCAUUGUUCACACUUUUUAGGAAUAUAGGAAAGUGGAAAAUAAAAGUUCUUUGCGGUUCAGCAGGAAAGAGUUUAAAAGACUUGAAUGGAAAUCAGAAAUUUAGGGAUUUGAGAAACAACAGAGGAUUGAGCAUCA
B12: chr9:14812383:14812384:-_ENSMUSG00000031934_ENSMUST00000164273|mus_mus|mus_mus_mus_hu_True|68_88 (ssRNA)
RNA: GGGAGUUCUACAGUCCGACGAUCAUAGCCCAGGUAGAUACACGCUAACAGUAUAACGAUGAGUGUCACCAGCCGGCAGCUAAUGUACUUGAUGAUUAAAUUAUUAGAAUUUUUCUUUGUCUUCAAGUACUGCUCCACAAUUGGCAACAGAGGAUUGAGCAUCA
B13: 37607701_37614754_715_CDS_ENSG00000102710_ENST00000475892|human|control|control (ssRNA)
RNA: GGGAGUUCUACAGUCCGACGAUCGCUCUCAAGCAAAAGUUUGUCUUCCUGGGUCCAUUUGUGGUUAUCACUUGUUAUUGAAUGUACAUCACAAAUUAAAGUCUGCAUUGUUGGACGUAAGAGAAUGUGCCGACUUUGGUAACCCAACAGAGGAUUGAGCAUCA
B14: chr2:183789671:183789672:-_ENSG00000061676_ENST00000360982|hu_hu|FALSE|FALSE (ssRNA)
RNA: GGGAGUUCUACAGUCCGACGAUCUGGCAGGUACACUUGAAUUUCAAAAAUUUAAAACAUAUAUAAAAAGUGGUUAGGGACUAACAUUUGUAUCAACAGUUGAUAAAUGUCUAAGAUUGUUUAUUAUACAGCAGGGUACAAUGGCAACAGAGGAUUGAGCAUCA
B15: chr2:183789671:183789672:-_ENSG00000061676_ENST00000360982|hu_hu|motif|central (ssRNA)
RNA: B14 RNA with U81G, A82G
B16: chr19:42259214:42259215:+_ENSMUSG00000018820_ENSMUST00000165783|mus_mus|FALSE|FALSE (ssRNA)
RNA: GGGAGUUCUACAGUCCGACGAUCGCUAUAGUGACUGCUGCAGACUCAGAGACACUAGGAAAGUUGCAAGUGUAUAUUUUCUAUCUAAAUUUCUAACUAAAAUUUGCCCUGUUUUAUUCACUGGCCCAAAGGAUUCUUUUUUAACAACAGAGGAUUGAGCAUCA
B17: chr3:102833055:102833056:+_ENSMUSG00000068823_ENSMUST00000029446|mus_mus|motif|central (ssRNA)
RNA: GGGAGUUCUACAGUCCGACGAUCUCAGUAGUAUUUGCUGACUCUUCUUUUUUCAGCACAAGUUCCAAAGGAUGAAAGUUGCGGGUAUUUAAAAAAAGAAAAAAAAAAGAAAAAGAAAAAAAGAAAAAAAAAAGGAGAGCGAGACAACAGAGGAUUGAGCAUCA
B18: chr11:44378942:44378943:+_ENSMUSG00000019189_ENSMUST00000019333|mus_mus|motif|central (ssRNA)
RNA: GGGAGUUCUACAGUCCGACGAUCUUUAAAUUUAUUAAGACAUUCAGCUAUGUCUGUCAGUCUACAUCCAAAUUUGCGGCGGAAAACAAAGGAAAACCACACCCCACAGUAGGAAUACCAAGUCUGAAAUACACUUUUUUUUGACAACAGAGGAUUGAGCAUCA
B19: chr8:93522421:93522422:+_ENSMUSG00000056608_ENSMUST00000048665|mus_hu|FALSE|FALSE (ssRNA)
RNA: GGGAGUUCUACAGUCCGACGAUCAGACUGGAUCAUUGCUUGAAGAUGAAAAUCAGAAGCAGCUGGAUUGUAAGUAUCUCUAAAUUCUCCAAGUAUUUUCUCCUCAGCACCUUUUAUAAGAUAUGGAUGAUUACAACAUUUCCUCAACAGAGGAUUGAGCAUCA
B20: chr3:102833055:102833056:+_ENSMUSG00000068823_ENSMUST00000029446|mus_mus|FALSE|FALSE (ssRNA)
RNA: B17 RNA with G82U, G83A
B21: 142051865_142054343_4063_CDS_ENSG00000114127_ENST00000264951|human|control|control (ssRNA)
RNA: GGGAGUUCUACAGUCCGACGAUCUGACUGUACUUCAUUUUCUUUGGAGAUAUUCAAAGAUGCUAAAAAGUUCUCAAUUCCAGAGUUAGGCUGCUUAUUGGACAUUUUUUGGGACCAACACUCAGCUUUAGGACUCUUACACUCCAACAGAGGAUUGAGCAUCA
B22: chr8:117878989:117878990:-_ENSG00000164754_ENST00000297338|hu_hu|hu_hu_hu_mus_True|8_8 (ssRNA)
RNA: GGGAGUUCUACAGUCCGACGAUCCCAGAGGCCCUCGUUUACUGAGGACAAAAUGUGCGUAGAACAUUUUUCUUAUUUGCUAUGAAAUAAGAAGAAACCUGGAUCUCGGCGGGGAGCCGGGAGGGGUUGGGUGGCCCGGGAGGGCAACAGAGGAUUGAGCAUCA

Numbering of substitutions follows the chain as printed. The full ranking holds about 24,000 sequences; the median of “enrichment r” is about 0.99, and the highest 2% start at about 3.7. For the sample, the highest values were picked, then their nearest neighbours and some sequences at random.

The assay has as its target T1, UNK ZnF1-3. Description: nsRBNS (natural sequence RNA bind-n-seq); RBNS binding buffer (assumed for nsRBNS): 25 mM Tris pH 7.5, 150 mM KCl, 3 mM MgCl2, 0.01% Triton X-100, 500 ug/ml BSA, 20 U/ml SUPERase-In, 4 C; UNK is unkempt and MSI1 is Musashi-1; names of the RNAs are library labels; protein concentration not given here; high values mean tight binding.
Molecule B1 gave a binding signal of 1.11 enrichment R.
In the case of B2 it was 0.866 enrichment R; in that of B3, 0.843 enrichment R.
In the case of B4 it was 1.53 enrichment R; in that of B5, 1.05 enrichment R.
In the case of B6 it was 0.524 enrichment R; in that of B7, 1.65 enrichment R; in that of B8, 1.34 enrichment R.
As to B9, the binding signal was 0.793 enrichment R.
In the case of B10 it was 0.68 enrichment R.
In the case of B11 it was 3.57 enrichment R.
In the case of B12 it was 1.31 enrichment R; in that of B13, 0.803 enrichment R; in that of B14, 4.06 enrichment R.
B15: the binding signal was 6.64 enrichment R.
For the molecule B16, the binding signal stood at 1.32 enrichment R.
For B17 the value was 8.15 enrichment R; for B18, 1.46 enrichment R; for B19, 1.27 enrichment R.
For B20 the value was 5.11 enrichment R.
In the case of B21 it was 0.644 enrichment R; in that of B22, 1.2 enrichment R.

Values taken from article PMC12136788.
